Data: PubChem BioAssay (NCATS)
Records with an inconclusive call do not appear. Active and inactive are the calls of the source. Unless noted, calls come from the whole dose curve; as a rule, active = well fitted curve in either direction with a large enough effect (not every such curve was filed as active); inconclusive = small, poorly fitted or top-dose-only effect, or another doubt; inactive = flat fitted curve, though single readings scatter.

Columns and labels:
[1] = AP1 Signaling Pathway (AID 357); settings: ME-180 AP-1-bla reporter, EGF-induced, beta-lactamase ratio, 5 h; at 17.2 µM (top of the series) unless noted;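 note: ME-180 reporter cells stimulated with EGF at its EC50 level; % is set by controls: 0 for no effect and ±100 for the full control effect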
Outline: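 Titration-series screen for positive or negative modulators of EC50 EGF-induced signaling in ME-180 cells carrying an AP-1-driven beta-lactamase reporter. After 5 hours at 37 degrees Celsius, CCF4 460nm/530nm emission ratio gave %Activity; AC50 values derived.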

[2] = NFAT Signaling Pathway (AID 444); settings: Jurkat NFAT-bla M1, carbachol, beta-lactamase ratio, 5 h; at 17.2 µM (top of the series) unless noted;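 note: carbachol stimulus at about its EC50 of 1 µM final; % is set by controls: 0 for no effect and ±100 for the full control effect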
Outline: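 Read-out: CCF4 FRET ratio (460 nm/530 nm) after 1 h RT dye loading, used for %activity and AC50 from titration series. Cells: Jurkat NFAT-β-lactamase/M1 line, treated with compound plus 1 uM carbachol for 5 h, 37 °C.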

[3] = Stat Signaling Pathway (AID 446); settings: ME-180 (cervical carcinoma) SIE beta-lactamase reporter, IL-6 stimulated, 5 h; at 17.2 µM (top of the series) unless noted;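 note: ME-180 cervical cancer cells given 40 pM IL-6 alongside compound; SIE-controlled beta-lactamase reporter measured as 460/530 nm FRET emission ratio; % is set by controls: 0 for no effect and ±100 for the full control effect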
Outline: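 Overnight-plated ME-180 cells bearing a STAT Inducible Element beta-lactamase reporter; 5 h co-exposure to compound and 40 pM IL-6; values normalized to 300 pM IL-6 and 125 nM JAK inhibitor controls.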

[4] = biological target: Glucocorticoid receptor (Homo sapiens) (UniProt P04150); experiment: GR-GFP Redistribution (AID 450;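 active = compounds whose dose series gives a full or clear partial fitted curve of increased nuclear translocation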; note: potency is the fitted concentration of half-maximal effect)
Sequence of Glucocorticoid receptor (Homo sapiens) (P04150 whole entry, looked up): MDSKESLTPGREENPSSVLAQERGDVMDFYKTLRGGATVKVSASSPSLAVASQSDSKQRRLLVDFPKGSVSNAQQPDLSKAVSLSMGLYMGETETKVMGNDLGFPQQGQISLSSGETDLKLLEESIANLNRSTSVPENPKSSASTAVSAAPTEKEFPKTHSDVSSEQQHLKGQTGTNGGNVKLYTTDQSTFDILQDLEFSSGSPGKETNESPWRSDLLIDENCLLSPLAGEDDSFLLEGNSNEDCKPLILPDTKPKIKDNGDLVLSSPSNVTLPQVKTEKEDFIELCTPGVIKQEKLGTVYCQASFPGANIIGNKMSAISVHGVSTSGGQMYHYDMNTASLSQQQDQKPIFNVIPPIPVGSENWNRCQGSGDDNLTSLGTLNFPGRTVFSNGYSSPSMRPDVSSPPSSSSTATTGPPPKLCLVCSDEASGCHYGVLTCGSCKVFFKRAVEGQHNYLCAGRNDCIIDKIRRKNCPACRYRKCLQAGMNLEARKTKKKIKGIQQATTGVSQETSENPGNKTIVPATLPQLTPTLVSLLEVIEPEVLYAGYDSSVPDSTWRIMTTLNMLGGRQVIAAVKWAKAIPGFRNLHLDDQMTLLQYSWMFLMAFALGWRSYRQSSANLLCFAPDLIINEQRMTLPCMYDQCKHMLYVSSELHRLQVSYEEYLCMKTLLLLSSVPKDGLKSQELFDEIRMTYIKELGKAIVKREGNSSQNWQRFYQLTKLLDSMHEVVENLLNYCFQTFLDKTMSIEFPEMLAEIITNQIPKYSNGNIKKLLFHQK

COc1ccccc1N(O)C1CC(=O)N(c2ccc(F)cc2)C1=O (stereo not drawn)
inactive: activity change, negative = inhibition [1] -0.204% | activity change, negative = inhibition [2] -3.85% | activity, negative = inhibition [3] 1.38% | Potency [4] > 20.6 µM

CC(C)c1ccc(O)c(N)c1
inactive: activity change, negative = inhibition [1] -2.33% | activity change, negative = inhibition [2] 12.3% | activity, negative = inhibition [3] 2.34% | Potency [4] > 20.6 µM

Cc1cc(OCC(=O)Nc2ccc3oc(-c4ccncc4)nc3c2)ccc1Cl
inactive: activity change, negative = inhibition [1] -4.67% | activity change, negative = inhibition [2] 16.6% | activity, negative = inhibition [3] 3.21% | Potency [4] > 20.6 µM

O=C(Nc1ncn[nH]1)c1c(Cl)ccc(Cl)c1Cl
inactive: activity change, negative = inhibition [1] 13.1% | activity change, negative = inhibition [2] 1.62% | activity, negative = inhibition [3] -0.714% | Potency [4] > 20.6 µM

Cn1ncc(N=Cc2ccccc2O)c1C(=O)N1CCOCC1
inactive: activity change, negative = inhibition [1] 2.72% | activity change, negative = inhibition [2] -6.4% | activity, negative = inhibition [3] -4.13% | Potency [4] > 20.6 µM

Cc1ccc2[nH]c3c(N4CCOCC4)ncnc3c2c1
inactive: activity change, negative = inhibition [1] -7.05% | activity change, negative = inhibition [2] 18.4% | activity, negative = inhibition [3] -10.6% | Potency [4] > 20.6 µM

O=C(O)CC1SC(=Nc2cccc(C(F)(F)F)c2)NC1=O (stereo not drawn)
inactive: activity change, negative = inhibition [1] 7.22% | activity change, negative = inhibition [2] 9.67% | activity, negative = inhibition [3] -0.717% | Potency [4] > 20.6 µM

O=C(Oc1cccnc1)c1ccco1
inactive: activity change, negative = inhibition [1] 7.51% | activity change, negative = inhibition [2] 5.81% | activity, negative = inhibition [3] 8.88% | Potency [4] > 20.6 µM

COc1ccc(-c2nnc3sc(-c4c(OC)cccc4OC)nn23)cc1
inactive: activity change, negative = inhibition [1] -13.7% | activity change, negative = inhibition [2] -15.1% | activity, negative = inhibition [3] 6.15% | Potency [4] > 20.6 µM

COc1cc(Cn2ccnc2)c(OC)cc1Cn1ccnc1
inactive: activity change, negative = inhibition [1] 5.72% | activity change, negative = inhibition [2] -19.5% | activity, negative = inhibition [3] 4.23% | Potency [4] > 20.6 µM

CCOC(=O)c1ccc(NC(=O)COc2ccccc2OC)cc1
inactive: activity change, negative = inhibition [1] -16.3% | activity change, negative = inhibition [2] 0.388% | activity, negative = inhibition [3] 2.17% | Potency [4] > 20.6 µM

CC1CCCCN1C(=O)C12CCC(C)(/C(=N/O)C1)C2(C)C (stereo not drawn)
inactive: activity change, negative = inhibition [1] -2.56% | activity change, negative = inhibition [2] 6.34% | activity, negative = inhibition [3] 7.2% | Potency [4] > 20.6 µM

Cn1c(NCc2cccnc2)nc2c1c(=O)n(Cc1ccccc1F)c(=O)n2C
inactive: activity change, negative = inhibition [1] -1.33% | activity change, negative = inhibition [2] -10.3% | activity, negative = inhibition [3] -20.6% | Potency [4] > 20.6 µM

COc1cc(C2C(C(=O)c3ccc(C)o3)=C(O)C(=O)N2c2cc(C)on2)cc(OC)c1OC (stereo not drawn)
inactive: activity change, negative = inhibition [1] 5.13% | activity change, negative = inhibition [2] -1.16% | activity, negative = inhibition [3] 2.07% | Potency [4] > 20.6 µM

CCCSc1nc(C)c(CC(=O)OCC)c(=O)[nH]1
inactive: activity change, negative = inhibition [1] -4.57% | activity change, negative = inhibition [2] -4.22% | activity, negative = inhibition [3] -2.57% | Potency [4] > 20.6 µM

Cn1c(NCCN2CCCCC2)cc(=O)n(C)c1=O
inactive: activity change, negative = inhibition [1] 6.19% | activity change, negative = inhibition [2] -24.7% | activity, negative = inhibition [3] 9.99% | Potency [4] > 20.6 µM

O=C1C=C(O)CC(c2ccco2)C1 (stereo not drawn)
inactive: activity change, negative = inhibition [1] 10.5% | activity change, negative = inhibition [2] -7.18% | activity, negative = inhibition [3] 3.18% | Potency [4] > 20.6 µM

Cc1ccc(N(CC(O)CN2CCCC2)S(=O)(=O)c2ccc(C)cc2)cc1 (stereo not drawn)
inactive: activity change, negative = inhibition [1] 0.0608% | activity change, negative = inhibition [2] -19.4% | activity, negative = inhibition [3] 11.3% | Potency [4] > 20.6 µM

CCN(CC)CCCN1C(=O)C(=O)/C(=C(/O)c2ccc(Cl)cc2)C1c1ccccn1 (stereo not drawn)
inactive: activity change, negative = inhibition [1] -3.4% | activity change, negative = inhibition [2] 5.22% | activity, negative = inhibition [3] -0.716% | Potency [4] > 20.6 µM

O=C(NC1CCS(=O)(=O)C1)N1CCCCC1 (stereo not drawn)
inactive: activity change, negative = inhibition [1] -10.9% | activity change, negative = inhibition [2] -4.07% | activity, negative = inhibition [3] 9% | Potency [4] > 20.6 µM

Cc1cccc(OCC(=O)N2CCC(N3CCOCC3)CC2)c1
inactive: activity change, negative = inhibition [1] -0.218% | activity change, negative = inhibition [2] 6.61% | activity, negative = inhibition [3] 2.76% | Potency [4] > 20.6 µM

C=CCN(C)CCCNC(=O)/C=N/O
inactive: activity change, negative = inhibition [1] -0.81% | activity change, negative = inhibition [2] 2.2% | activity, negative = inhibition [3] 3.74% | Potency [4] > 20.6 µM

COc1cc(-n2c3nc4ccccc4nc3c3c(=O)n(Cc4ccco4)cnc32)cc(OC)c1OC
inactive: activity change, negative = inhibition [1] -7.36% | activity change, negative = inhibition [2] -5.5% | activity, negative = inhibition [3] 3.4% | Potency [4] > 20.6 µM

COC(=O)CSc1nc(N)nc(C)c1Br
inactive: activity change, negative = inhibition [1] 5.47% | activity change, negative = inhibition [2] 1.04% | activity, negative = inhibition [3] 2.44% | Potency [4] > 20.6 µM

O=C(O)c1cc2n(n1)C(C(F)(F)F)CC(c1ccccc1)N2 (stereo not drawn)
inactive: activity change, negative = inhibition [1] 3.84% | activity change, negative = inhibition [2] -0.387% | activity, negative = inhibition [3] -1.46% | Potency [4] > 20.6 µM

Cc1cc(C(=O)O)c(CSc2ncn[nH]2)o1
inactive: activity change, negative = inhibition [1] 12.5% | activity change, negative = inhibition [2] 19.7% | activity, negative = inhibition [3] 8.82% | Potency [4] > 20.6 µM

CCOC(=O)c1cnc(SC2CC(=O)N(c3cccc(OC)c3)C2=O)nc1N (stereo not drawn)
inactive: activity change, negative = inhibition [1] -16% | activity change, negative = inhibition [2] -6.66% | activity, negative = inhibition [3] -12.1% | Potency [4] > 20.6 µM

OC1CN=C2Sc3ccccc3N2C1 (stereo not drawn)
inactive: activity change, negative = inhibition [1] 1.76% | activity change, negative = inhibition [2] -2.78% | activity, negative = inhibition [3] -3.59% | Potency [4] > 20.6 µM

CC1(C)CC(=O)C=C(NCc2ccncc2)C1
inactive: activity change, negative = inhibition [1] 10% | activity change, negative = inhibition [2] -8.43% | activity, negative = inhibition [3] 8.27% | Potency [4] > 20.6 µM

Oc1c(C=NCc2ccncc2)sc2ccccc12
inactive: activity change, negative = inhibition [1] -15.7% | activity change, negative = inhibition [2] -6.22% | activity, negative = inhibition [3] -1.25% | Potency [4] > 20.6 µM

Nc1ccc2[nH]ncc2c1
inactive: activity change, negative = inhibition [1] 5.98% | activity change, negative = inhibition [2] -1.96% | activity, negative = inhibition [3] -0.564% | Potency [4] > 20.6 µM

Cc1nc2c(c(=O)n1CC1CCCO1)c1nc3ccccc3nc1n2CC(C)C (stereo not drawn)
inactive: activity change, negative = inhibition [1] 2.75% | activity change, negative = inhibition [2] 6.99% | activity, negative = inhibition [3] 8.26% | Potency [4] > 20.6 µM

CCOC(=O)C(NC=O)(NC(C)(C)C)C(=O)OCC
inactive: activity change, negative = inhibition [1] -2.44% | activity change, negative = inhibition [2] 4.66% | activity, negative = inhibition [3] 24.2% | Potency [4] > 20.6 µM

CC(C(=O)N(C)C)N(C#N)c1nc(N(C)C)nc(N(C)C)n1 (stereo not drawn)
inactive: activity change, negative = inhibition [1] 1.24% | activity change, negative = inhibition [2] 2.25% | activity, negative = inhibition [3] -6.97% | Potency [4] > 20.6 µM

COc1cc([C@@H]2[C@H]3CN(C)CC=C3C(C#N)=C(N)C2(C#N)C#N)cc2c1OCO2
inactive: activity change, negative = inhibition [1] -11% | activity change, negative = inhibition [2] 9.82% | activity, negative = inhibition [3] 10.9% | Potency [4] > 20.6 µM

COc1ccc(C(=O)NCC(=O)n2nc(C)cc2C)cc1OC
inactive: activity change, negative = inhibition [1] 6.38% | activity change, negative = inhibition [2] -1.54% | activity, negative = inhibition [3] 16.4% | Potency [4] > 20.6 µM

CC(=O)/C(C#N)=C1\NC(=O)C(Cc2ccccc2)S1 (stereo not drawn)
inactive: activity change, negative = inhibition [1] 0.644% | activity change, negative = inhibition [2] -11.2% | activity, negative = inhibition [3] 3.16% | Potency [4] > 20.6 µM

COCCCn1c2nc3ccccc3nc2c2c(=O)n(CC3CCCO3)cnc21 (stereo not drawn)
inactive: activity change, negative = inhibition [1] 0.107% | activity change, negative = inhibition [2] -12.4% | activity, negative = inhibition [3] -0.209% | Potency [4] > 20.6 µM

CCSc1nnc(NC(=O)NCC(F)(F)F)s1
inactive: activity change, negative = inhibition [1] 7.55% | activity change, negative = inhibition [2] 2.76% | activity, negative = inhibition [3] 16.4% | Potency [4] > 20.6 µM

CSc1nc2sc3c(c2c(=O)[nH]1)CCC(C)C3 (stereo not drawn)
inactive: activity change, negative = inhibition [1] 7% | activity change, negative = inhibition [2] -2.6% | activity, negative = inhibition [3] 8.48% | Potency [4] > 20.6 µM

Cc1nccn1-c1cc(C(C)C)c(C#N)c2nc3ccccc3n12
inactive: activity change, negative = inhibition [1] 0.38% | activity change, negative = inhibition [2] -0.783% | activity, negative = inhibition [3] -0.277% | Potency [4] > 20.6 µM

C=CCn1c(SCC(=O)NC23CC4CC(CC(C4)C2)C3)nc(O)cc1=O
inactive: activity change, negative = inhibition [1] 8.04% | activity change, negative = inhibition [2] -3.75% | activity, negative = inhibition [3] -2.84% | Potency [4] > 20.6 µM

Cc1nc(-c2c(-c3ccc(O)cc3O)noc2C(F)(F)F)cs1
inactive: activity change, negative = inhibition [1] -11.8% | activity change, negative = inhibition [2] -22% | activity, negative = inhibition [3] -18.8% | Potency [4] > 20.6 µM

O=C(CC(c1ccco1)S(=O)(=O)c1ccccc1)c1ccc(F)cc1 (stereo not drawn)
inactive: activity change, negative = inhibition [1] -0.192% | activity change, negative = inhibition [2] -1.61% | activity, negative = inhibition [3] -7.8% | Potency [4] > 20.6 µM

CC1(C)CC(NC(=O)C23CCC(C)(/C(=N/O)C2)C3(C)C)CC(C)(C)N1 (stereo not drawn)
inactive: activity change, negative = inhibition [1] 1.22% | activity change, negative = inhibition [2] 10.5% | activity, negative = inhibition [3] 0.446% | Potency [4] > 20.6 µM

Cc1ccc2[nH]c3c(NCCN4CCOCC4)ncnc3c2c1
inactive: activity change, negative = inhibition [1] -6.77% | activity change, negative = inhibition [2] 7.47% | activity, negative = inhibition [3] 0.396% | Potency [4] > 20.6 µM

COc1cccc(C(=O)NCC(=O)n2nc(C)cc2C)c1
inactive: activity change, negative = inhibition [1] 23.4% | activity change, negative = inhibition [2] -4.99% | activity, negative = inhibition [3] 16.7% | Potency [4] > 20.6 µM
